{"source": "PubChem BioAssay (NCATS)", "key": {"[1]": {"conditions": "Ebola virus entry assay, blue channel fluorescence"}, "[2]": {"conditions": "Ebola virus entry reporter assay, green channel fluorescence"}, "[3]": {"conditions": "Ebola virus entry cell assay, ratio channel"}, "[4]": {"conditions": "Ebola virus entry assay, reporter ratio channel; AC50: Channel type: primary unless noted; outcome: Channel type: primary unless noted"}, "[5]": {"conditions": "Ebola virus entry assay, blue channel (ratio component)"}, "[6]": {"assay": "Immunotoxin (HA22) sensitization/mitigation study. Vehicle arm (PBS) (AID 1159510); note: potency is the fitted concentration of half-maximal effect", "conditions": "cancer cells viability with PBS vehicle (HA22 study); series mostly up to 46.1 µM"}, "[7]": {"assay": "Immunotoxin (SS1P) sensitization/mitigation study. Vehicle arm (DMEM) (AID 1159513); note: potency is the fitted concentration of half-maximal effect", "conditions": "cell viability with vehicle (DMEM); series mostly up to 46.1 µM"}}, "note": "For part of these data: Measured potencies and affinities stand elsewhere. Active and inactive are the calls of the source. Entries that show only a call come without a potency.", "data": [{"smiles": "CN(C)CCc1c[nH]c2ccc(Cn3cncn3)cc12", "values": [{"measurement": "outcome", "setting": "[1]", "value": "inactive"}, {"measurement": "outcome", "setting": "[2]", "value": "inactive"}, {"measurement": "outcome", "setting": "[3]", "value": "inactive"}]}, {"smiles": "COC(=O)C(c1ccccc1)C1CCCCN1", "note": "(centres undefined)", "values": [{"measurement": "outcome", "setting": "[1]", "value": "inactive"}, {"measurement": "outcome", "setting": "[3]", "value": "inactive"}]}, {"smiles": "CN1C(=O)C(O)N=C(c2ccccc2)c2cc(Cl)ccc21", "note": "(centres undefined)", "values": [{"measurement": "outcome", "setting": "[1]", "value": "inactive"}, {"measurement": "outcome", "setting": "[3]", "value": "inactive"}]}, {"smiles": "Nc1ccn([C@@H]2O[C@H](CO)[C@@H](O)C2O)c(=O)n1", "note": "(some centres undefined)", "values": [{"measurement": "outcome", "setting": "[1]", "value": "inactive"}, {"measurement": "outcome", "setting": "[3]", "value": "inactive"}]}, {"smiles": "C[N+]1(C)[C@@H]2CC(OC(=O)C(O)(c3cccs3)c3cccs3)C[C@H]1[C@@H]1O[C@@H]12", "note": "(some centres undefined)", "values": [{"measurement": "outcome", "setting": "[1]", "value": "inactive"}, {"measurement": "outcome", "setting": "[3]", "value": "inactive"}]}, {"smiles": "Cc1nnc2n1-c1ccc(Cl)cc1C(c1ccccc1Cl)=NC2", "values": [{"measurement": "outcome", "setting": "[1]", "value": "inactive"}, {"measurement": "outcome", "setting": "[3]", "value": "inactive"}]}, {"smiles": "CCC[C@@H]1C[C@@H](C(=O)N[C@@H]([C@H]2O[C@H](SC)[C@H](O)[C@@H](O)[C@H]2O)[C@H](C)Cl)N(C)C1", "values": [{"measurement": "outcome", "setting": "[1]", "value": "inactive"}, {"measurement": "outcome", "setting": "[3]", "value": "inactive"}]}, {"smiles": "C=CC1=C(C(=O)O)N2C(=O)[C@@H](NC(=O)/C(=N\\O)c3csc(N)n3)[C@H]2SC1", "note": "(stereo in doubt)", "values": [{"measurement": "outcome", "setting": "[1]", "value": "inactive"}, {"measurement": "outcome", "setting": "[3]", "value": "inactive"}]}, {"smiles": "CCN1C(=O)NC(c2ccccc2)C1=O", "note": "(centres undefined)", "values": [{"measurement": "outcome", "setting": "[1]", "value": "inactive"}, {"measurement": "outcome", "setting": "[3]", "value": "inactive"}]}, {"smiles": "CO/N=C(/C(=O)N[C@@H]1C(=O)N2C(C(=O)O)=C(COC(N)=O)CS[C@H]12)c1ccco1", "values": [{"measurement": "outcome", "setting": "[1]", "value": "inactive"}, {"measurement": "outcome", "setting": "[3]", "value": "inactive"}]}, {"smiles": "C#C[C@]1(O)CC[C@H]2[C@@H]3CCc4cc(OC5CCCC5)ccc4[C@H]3CC[C@@]21C", "values": [{"measurement": "AC50", "setting": "[4]", "value": "5.01 µM (active)"}, {"measurement": "outcome", "setting": "[5]", "value": "inactive"}]}, {"smiles": "Nc1ccn(C[C@@H](CO)OCP(=O)(O)O)c(=O)n1", "values": [{"measurement": "outcome", "setting": "[1]", "value": "inactive"}, {"measurement": "outcome", "setting": "[3]", "value": "inactive"}]}, {"smiles": "COc1ccccc1N1CCN(CCCCNC(=O)c2ccc(-c3ccc(C(C)=O)cc3)cc2)CC1", "values": [{"measurement": "outcome", "setting": "[4]", "value": "inactive"}, {"measurement": "outcome", "setting": "[5]", "value": "inactive"}]}, {"smiles": "O=C(C1CCCCC1)N1CC(=O)N2CCCc3ccccc3C2C1", "note": "(centres undefined)", "values": [{"measurement": "outcome", "setting": "[4]", "value": "inactive"}, {"measurement": "outcome", "setting": "[5]", "value": "inactive"}]}, {"smiles": "CCCCCCCCCCCCCCCC(=O)OCCC1CCN(CCCN2c3ccccc3Sc3ccc(S(=O)(=O)N(C)C)cc32)CC1", "values": [{"measurement": "outcome", "setting": "[1]", "value": "inactive"}, {"measurement": "outcome", "setting": "[3]", "value": "inactive"}]}, {"smiles": "Nc1nc(Cl)nc2c1ncn2[C@H]1C[C@H](O)[C@@H](CO)O1", "values": [{"measurement": "outcome", "setting": "[1]", "value": "inactive"}, {"measurement": "outcome", "setting": "[3]", "value": "inactive"}, {"measurement": "Potency", "setting": "[6]", "value": "9.59 µM (active)"}, {"measurement": "Potency", "setting": "[7]", "value": "48.1 µM (active)"}]}, {"smiles": "CN1C(C(=O)Nc2ccccn2)=C(O)c2sccc2S1(=O)=O", "values": [{"measurement": "outcome", "setting": "[4]", "value": "inactive"}, {"measurement": "outcome", "setting": "[5]", "value": "inactive"}]}, {"smiles": "COc1ccc2c(c1)c(CC(=O)OC/C=C(\\C)CC/C=C(\\C)CCC=C(C)C)c(C)n2C(=O)c1ccc(Cl)cc1", "values": [{"measurement": "outcome", "setting": "[4]", "value": "inactive"}, {"measurement": "outcome", "setting": "[5]", "value": "inactive"}]}, {"smiles": "N[C@@H](CCC(=O)N[C@@H](CS)C(=O)NCC(=O)O)C(=O)O", "values": [{"measurement": "outcome", "setting": "[4]", "value": "inactive"}, {"measurement": "outcome", "setting": "[5]", "value": "inactive"}]}, {"smiles": "Cc1cc(CC(=O)O)c(C)n1-c1ccc(Cl)cc1", "values": [{"measurement": "outcome", "setting": "[4]", "value": "inactive"}, {"measurement": "outcome", "setting": "[5]", "value": "inactive"}]}, {"smiles": "CC(=O)O[C@]1(C(C)=O)CC[C@H]2[C@@H]3C[C@H](C)C4=CC(=O)CC[C@]4(C)[C@H]3CC[C@@]21C", "values": [{"measurement": "outcome", "setting": "[4]", "value": "inactive"}, {"measurement": "outcome", "setting": "[5]", "value": "inactive"}]}, {"smiles": "Cc1cc2nc3c(=O)[nH]c(=O)nc-3n(C[C@H](O)[C@H](O)[C@H](O)CO)c2cc1C", "values": [{"measurement": "outcome", "setting": "[4]", "value": "inactive"}, {"measurement": "outcome", "setting": "[5]", "value": "inactive"}]}, {"smiles": "Cc1c(C)c2c(c(C)c1O)CCC(C)(COc1ccc(CC3SC(=O)NC3=O)cc1)O2", "note": "(centres undefined)", "values": [{"measurement": "outcome", "setting": "[4]", "value": "inactive"}]}, {"smiles": "COc1cccc2c1C(=O)c1c(O)c3c(c(O)c1C2=O)C[C@@](O)(C(=O)CO)CC3OC1CC(N2CCOC(OC)C2)C(O)C(C)O1", "note": "(some centres undefined)", "values": [{"measurement": "AC50", "setting": "[4]", "value": "31.6 µM (active)"}, {"measurement": "outcome", "setting": "[5]", "value": "inactive"}]}, {"smiles": "CC(C)NCC(O)c1cc(O)cc(O)c1", "note": "(centres undefined)", "values": [{"measurement": "outcome", "setting": "[4]", "value": "inactive"}, {"measurement": "outcome", "setting": "[5]", "value": "inactive"}]}, {"smiles": "COCCOC(=O)C1=C(C)NC(C)=C(C(=O)OC(C)C)C1c1cccc([N+](=O)[O-])c1", "note": "(centres undefined)", "values": [{"measurement": "outcome", "setting": "[4]", "value": "inactive"}, {"measurement": "outcome", "setting": "[5]", "value": "inactive"}]}]}
